We go through 38 compounds from PubChem BioAssay (NCI).

Assay [1] is described as follows: NCI Yeast Anticancer Drug Screen. Data for the rad50 strain (AID 155).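 Further: 0% = growth of vehicle-only cultures of the same strain.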 Conditions: S. cerevisiae rad50 strain growth inhibition, hits give high values; at 50.0 µM unless noted. Put shortly: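 DNA repair mutant yeast, compound exposure, growth read-out; inhibition is taken relative to vehicle.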
The nature of assay [2]: NCI Yeast Anticancer Drug Screen. Data for the mec2-1 strain (AID 157). Conditions: S. cerevisiae mec2-1 strain, hits give high values; at 50.0 µM unless noted. The procedure, abridged:
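Mutant yeast (mec2-1) grown with compound; growth inhibition relative to vehicle control reported.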

Assay [3] can be described thus: NCI Yeast Anticancer Drug Screen. Data for the sgs1 mgt1 strain (AID 161).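 Further: 0% = growth of cultures given vehicle only.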 Conditions: S. cerevisiae sgs1 mgt1 strain, hits give high values; at 50.0 µM unless noted. Put shortly: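 This yeast growth screen uses a strain with defined DNA-repair lesions; compound-treated growth is compared with vehicle-treated growth.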
Assay [4] can be described thus: NCI Yeast Anticancer Drug Screen. Data for the cln2 rad14 strain (AID 165).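 Further: 0% = growth equal to vehicle treated cultures.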 Conditions: S. cerevisiae cln2 rad14 strain, hits give high values; at 50.0 µM unless noted. The procedure, abridged:
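Readout is yeast growth inhibition versus vehicle-treated controls, using a strain with cln2 and rad14 alterations exposed to compound.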

Assay [5] can be described thus: NCI Yeast Anticancer Drug Screen. Data for the bub3 strain (AID 167). Conditions: S. cerevisiae bub3 mutant strain, hits give high values; at 50.0 µM unless noted. The procedure, abridged:
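In this screen, a yeast mutant lacking normal mitotic checkpoint function is challenged with compound. Relative growth versus vehicle gives the inhibition value.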

Assay [6] is described as follows: NCI Yeast Anticancer Drug Screen. Data for the mlh1 rad18 strain (AID 175). Conditions: S. cerevisiae mlh1 rad18 strain growth inhibition, hits give high values; at 50.0 µM unless noted. Put shortly:
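Genetically defined yeast (DNA repair-deficient) exposed to compounds; growth inhibition determined relative to vehicle.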

Several values for one entry are separate records, joined by “and”; a condition that tells them apart may be missing. Equal values may be shown once. This is part of a sample that, as a whole, favours compounds with a hit. Of some 79,000 tested, about 15% had one in any assay. Values without a mark were called inactive. Activity calls are given as the source filed them. No stated cut-off is given here; in the data, active means growth inhibition above about 70%; inactive means the rest.

`CN1CCN(C2c3ccccc3OC(C)(C)C2O)CC1` (stereo not drawn): the growth inhibition in assay [1] is -23.9%; in assay [2] it was -14%; in assay [3], -14.8%; in assay [4] it was -25.8%; in assay [5], -15.7%; in assay [6] it was 8.8%.

For `Clc1ccc(OCC(COc2ccccc2)Oc2nc(-c3ccccc3)nc(-c3ccccc3)n2)cc1` (stereo not drawn), the growth inhibition is -14.2% in assay [1]; 2.25% in assay [2]; 3.1% in assay [3]; -5.8% in assay [4]; -8.6% in assay [5]; -17.1% in assay [6].

Consider `CC(=O)N(C(C)=O)N1C(=O)CSC1=S`, for which the growth inhibition in assay [1] is -11.1%; in assay [2] it was -35%; in assay [3], -21.8%; in assay [4], -3.4%; in assay [5] it was 17.4%; in assay [6] it was -7.2%.

For `O=C(Nc1ccc(Br)c2ccccc12)c1ccc2ccccc2c1O`, the growth inhibition in assay [1] is -0.05%; in assay [2], -2.1%; in assay [3], -26.1%; in assay [4] it was -11.2%; in assay [5], -37.5%; in assay [6], -78.8%.

On to `O=C1OC(C2OC(=O)C(=O)C2C2CCCCCCC2=O)C(C2CCCCCCC2=O)C1=O` (stereo not drawn), for which the growth inhibition in assay [1] is 45.5%; in assay [2], 9.15%; in assay [3] it was 29.4%; in assay [4], 32.9%; in assay [5], 39.2%; in assay [6], 26.4%.

For the compound `COc1ccc2c3c(ccc2c1)[C@@H]1C/C(=C(\OC(C)=O)C(F)(F)F)C(=O)[C@@]1(C)CC3`, the growth inhibition is -0.85% in assay [1]; -4.85% in assay [2]; 0.4% in assay [3]; 20.8% in assay [4]; -11.2% in assay [5]; 20.3% in assay [6].

As for `CCNC(=O)Nc1cccc(C)n1`, the growth inhibition in assay [1] is 14.9%; in assay [2], 14.1%; in assay [3], 22.8%; in assay [4], 27.6%; in assay [5], 4.4%; in assay [6] it was 19.4%.

As for `CN(C)CCOC(=O)C1C2CC3OC(=O)C1C3C2` (stereo not drawn), the growth inhibition in assay [1] was -2.4%; in assay [2], -13.6%; in assay [3], 17.5%; in assay [4], -5%; in assay [5] it was 7.25%; in assay [6] it was -19.4%.

As for `Cc1nc(-c2cccnc2)sc1C(=O)CC(=O)C(=O)Nc1cccc(NC(=O)C(=O)CC(=O)c2sc(-c3cccnc3)nc2C)n1`, the growth inhibition in assay [1] is 20.2%; in assay [2], -0.75%; in assay [3], -21.6%; in assay [4], 0.1%; in assay [5], -12.9%; in assay [6] it was 6.85%.

With `Nc1ccc2c(c1)C(=O)c1cc(Cl)cc(Cl)c1-2`, the growth inhibition in assay [1] was 0%; in assay [2], -4.75%; in assay [3], -0.5%; in assay [4], -44%; in assay [5], 7.05%; in assay [6], 2.25%.

Regarding `NC(=O)CC(NC(=O)CCl)C(=O)O` (stereo not drawn), the growth inhibition is -12.3% and -15% in assay [1]; -24.8% and -8.15% in assay [2]; 2.1% in assay [3]; 12.4% in assay [4]; -0.35% in assay [5]; -22.4% and -16.1% in assay [6].

Take `Cn1cnc2nc(Cl)nc(N)c21`: the growth inhibition was 0% in assay [1]; -4.15% in assay [2]; 6.05% in assay [3]; -16.6% in assay [4]; 7.75% in assay [5]; -9.4% in assay [6].

Regarding `CC(C)N=C(N)N=C(N)N`, the growth inhibition is 30.9% in assay [1]; 13.5% in assay [2]; 3.85% in assay [3]; 3.9% in assay [4]; 30.2% in assay [5]; -3.2% in assay [6].

`COc1ccc(C)cc1S(=O)(=O)c1ccc(Cl)cc1[N+](=O)[O-]`: the growth inhibition in assay [1] was -2.55%; in assay [2], -11.1%; in assay [3], 2%; in assay [4], -12.7%; in assay [5] it was 2.25%; in assay [6], -25.1%.

In the case of `CC(C)N(C(=O)c1ccccc1O)C(C)C`, the growth inhibition in assay [1] was 2.95%; in assay [2], -7.65%; in assay [3], 6.55%; in assay [4], -7.7%; in assay [5] it was -4.4%; in assay [6], 2%.

For the compound `CCCCN1C(=O)CC2[C@@H]3CCc4cc(OC(C)=O)ccc4C3CC[C@]2(C)C1=O` (stereo partly drawn), the growth inhibition in assay [1] was 11.3%; in assay [2], 4.15%; in assay [3] it was 5.45%; in assay [4], 26.6%; in assay [5], -7.3%; in assay [6], -0.1%.

Regarding `O=C1OC(c2ccccc2)Cc2ccccc21` (stereo not drawn), the growth inhibition was -20.2% in assay [1]; -10.8% in assay [2]; -22.1% in assay [3]; 4.55% in assay [4]; 3.15% in assay [5]; -9.9% in assay [6].

Regarding `O=C1NCC1c1ccccc1` (stereo not drawn), the growth inhibition in assay [1] is -12%; in assay [2], -4.85%; in assay [3] it was -8.65%; in assay [4], 5.35%; in assay [5], 19.1%; in assay [6] it was 3.45%.

Turning to `C/C(=N/N)c1ccc2[nH]c3c(C)cc([N+](=O)[O-])c(C)c3c2c1`, the growth inhibition was 16.9% in assay [1]; -6.9% in assay [2]; -22.9% in assay [3]; 13.7% in assay [4]; 3.65% in assay [5]; 6.35% in assay [6].

On to `Cc1ccc(S(=O)(=O)OC2CCN(C)CC2)cc1`, for which the growth inhibition was 36.5% in assay [1]; 6.75% in assay [2]; 15.8% in assay [3]; 9.6% in assay [4]; 43.2% in assay [5]; 30.1% in assay [6].

For `O=C(NCCS)C(=O)NCCS`, the growth inhibition was -1.55% in assay [1]; 7.9% in assay [2]; 3.65% in assay [3]; 9.7% in assay [4]; -12.7% in assay [5]; -10.2% in assay [6].

For the compound `O=C(CC1=Nc2nnc(-c3nnc4n3C(=O)C(CC(=O)c3cccnc3)=N4)n2C1=O)c1cccnc1`, the growth inhibition in assay [1] is -5%; in assay [2], -8.55%; in assay [3] it was -1.35%; in assay [4], -19.2%; in assay [5], -6.35%; in assay [6], -12.7%.

Consider `CC[N+]1(CN2CCCCC2)CCCCC1`, for which the growth inhibition in assay [1] was 18.5%; in assay [2], -2.8%; in assay [3], 4%; in assay [4], -7.4%; in assay [5], -22.6%; in assay [6], 37.6%.

As for `Cn1cnc([N+](=O)[O-])c1Sc1ncc[nH]1`, the growth inhibition in assay [1] was 1.3%; in assay [2], 3.1%; in assay [3], -3.05%; in assay [4], 16.4%; in assay [5], 9.7%; in assay [6] it was 2.8%.

Consider `COC(=O)CCC(C)C1CCC2(C)C3=C(C(=O)CC12C)C1(C)CCC(O)C(C)(C)C1=C(O)C3` (stereo not drawn), for which the growth inhibition was 81.7% (active) in assay [1]; 74.2% (active) in assay [2]; 77.6% (active) in assay [3]; 79.9% (active) in assay [4]; 70.8% (active) in assay [5]; 83.8% (active) in assay [6].

Turning to `Cc1ccc2nc(Sc3c([N+](=O)[O-])ncn3C)[nH]c2c1`, the growth inhibition in assay [1] is -16.1%; in assay [2], -16.4%; in assay [3], -18.2%; in assay [4], 5.75%; in assay [5], -20.7%; in assay [6], -25.4%.

For `CC1(C)OCC(N)[C@@H](O)CO1` (stereo partly drawn), the growth inhibition in assay [1] is 5%; in assay [2] it was 12.9%; in assay [3] it was 13.3%; in assay [4], -26.2%; in assay [5] it was 3.5%; in assay [6], -0.65%.

With `CC(=O)[CH-]C(=O)c1ccccc1.CC(=O)[CH-]C(=O)c1ccccc1.CC(C)CCCC(C)[C@H]1CCC2[C@@H]3CCC4C[C@@H]([O-])CC[C@]4(C)C3CC[C@@]21C.CC(C)CCCC(C)[C@H]1CCC2[C@@H]3CCC4C[C@@H]([O-])CC[C@]4(C)C3CC[C@@]21C.Cl.[Ti+4]` (stereo partly drawn), the growth inhibition in assay [1] is 14.4%; in assay [2] it was 1.25%; in assay [3] it was 21.4%; in assay [4], -12.1%; in assay [5] it was 25.6%; in assay [6], -0.95%.

For `CN(C)c1nc(N(C)C)nc(N(C)CN(C)c2ccc(Cl)cc2)n1`, the growth inhibition in assay [1] was -11.3%; in assay [2], -23.3%; in assay [3], -26.8%; in assay [4] it was -11.3%; in assay [5], -49%; in assay [6], -16.4%.

As to `O=[N+]([O-])c1ccc2c(c1)S(=O)c1ccccc1-2` (stereo not drawn), the growth inhibition was -18.1% in assay [1]; -3.65% in assay [2]; -12.4% in assay [3]; 1% in assay [4]; -37.8% in assay [5]; -4.8% in assay [6].

`O=CC(=O)C(O)C(O)C(O)CO` (stereo not drawn): the growth inhibition in assay [1] was 9.5%; in assay [2] it was 22.9%; in assay [3], 26.2%; in assay [4], -0.05%; in assay [5], -4.95%; in assay [6], 19.4%.

Take `C=CCNc1nc(Cl)nc2c1cnn2C`: the growth inhibition in assay [1] is 13.3%; in assay [2], -3%; in assay [3], -2.95%; in assay [4], -21.3%; in assay [5], 8.55%; in assay [6], -5.15%.

Take `O=C(OC1CCC/C=C\CCCC1)c1ccc(Cl)cc1` (stereo not drawn): the growth inhibition in assay [1] is 1.45%; in assay [2] it was -4.35%; in assay [3] it was -16.4%; in assay [4], -2.1%; in assay [5], -1.5%; in assay [6] it was 2.45%.

`CC(=O)/C=C/N1CCOCC1`: the growth inhibition in assay [1] was 3.25%; in assay [2], -9.55%; in assay [3] it was -9.6%; in assay [4], -16.9%; in assay [5] it was 19.6%; in assay [6], -5.65%.

Take `CC(C)(C)CNCCO`: the growth inhibition in assay [1] was -2.45%; in assay [2], -23.4%; in assay [3] it was -2%; in assay [4], -7.5%; in assay [5], -7.55%; in assay [6], -6.3%.

Turning to `NC(=O)CCCO`, the growth inhibition in assay [1] was 6.1%; in assay [2], -2.65%; in assay [3] it was -3.25%; in assay [4], 6.6%; in assay [5], 3.25%; in assay [6] it was 2.4%.

For the compound `O=C1CSC2=NCCN12`, the growth inhibition is 14.8% and 22.8% in assay [1]; -3.6% and -15.3% in assay [2]; -5.25% and 6.8% in assay [3]; 1.5% and 3.2% in assay [4]; 1.55% and -11.9% in assay [5]; 21.3% and 18.8% in assay [6].

Take `O=C(CC(=O)Nc1ccccc1Cl)NNC(c1cc(N=Nc2ccc(Br)cc2)ccc1O)P(O)O` (stereo not drawn): the growth inhibition in assay [1] was 1.8%; in assay [2], 0.3%; in assay [3] it was 16.6%; in assay [4], 13.4%; in assay [5], -8.25%; in assay [6], -2.35%.
